A number with no mark means an inactive call.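 How the source made its calls: active = log2 fold change beyond 2 SD from the library mean after excluding viability outliers; inactive = within 2 SD.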
Biological target: PARP1 L713F-nLuc biosensor (HCT116) (UniProt P09874)
Assay: PARP1 L713F-nLuc/akaLuc ratio relative to DMSO control (biosensor stabilization) (fold change); higher = more PARP1 biosensor stabilization (target engagement / stabilizer), active = hit call of the paper
Details: stock concentration (mM; final µM = stock mM x 1): 10; 24 h

Sequence of PARP1 L713F-nLuc biosensor (HCT116) (P09874 whole entry L713F, looked up): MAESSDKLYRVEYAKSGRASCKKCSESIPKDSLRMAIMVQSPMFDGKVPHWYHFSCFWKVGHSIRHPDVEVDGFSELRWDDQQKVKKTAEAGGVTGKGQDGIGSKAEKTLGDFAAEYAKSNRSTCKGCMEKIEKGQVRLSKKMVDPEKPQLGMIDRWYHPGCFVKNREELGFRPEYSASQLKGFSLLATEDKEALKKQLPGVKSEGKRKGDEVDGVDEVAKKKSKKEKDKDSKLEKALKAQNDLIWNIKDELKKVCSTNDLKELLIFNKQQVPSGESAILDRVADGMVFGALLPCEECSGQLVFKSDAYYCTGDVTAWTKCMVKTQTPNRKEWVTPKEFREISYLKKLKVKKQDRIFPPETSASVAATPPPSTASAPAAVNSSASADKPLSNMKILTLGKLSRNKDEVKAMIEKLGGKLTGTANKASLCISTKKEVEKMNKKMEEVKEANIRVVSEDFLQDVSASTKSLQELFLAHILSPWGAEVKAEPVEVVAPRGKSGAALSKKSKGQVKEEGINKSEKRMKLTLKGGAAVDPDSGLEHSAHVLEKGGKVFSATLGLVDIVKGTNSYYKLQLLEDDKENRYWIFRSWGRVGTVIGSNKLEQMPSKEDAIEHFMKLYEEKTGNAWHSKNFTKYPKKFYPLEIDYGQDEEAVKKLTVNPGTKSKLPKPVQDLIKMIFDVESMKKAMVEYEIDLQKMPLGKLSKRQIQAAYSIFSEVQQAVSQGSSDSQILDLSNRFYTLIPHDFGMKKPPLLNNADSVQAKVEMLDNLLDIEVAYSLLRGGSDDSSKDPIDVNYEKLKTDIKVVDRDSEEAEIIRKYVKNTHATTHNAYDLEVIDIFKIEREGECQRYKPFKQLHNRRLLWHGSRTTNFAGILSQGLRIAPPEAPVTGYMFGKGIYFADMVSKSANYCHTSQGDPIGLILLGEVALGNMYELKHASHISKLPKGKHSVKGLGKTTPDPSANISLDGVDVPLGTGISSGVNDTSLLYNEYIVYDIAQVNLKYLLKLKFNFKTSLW

SMILES | PARP1 L713F-nLuc/akaLuc ratio
Cc1nc(C(=O)NCC(=O)O)c(O)c2ccc(Oc3ccccc3)cc12 [Roxadustat] | 1.02
C[C@@H]1O[C@@H](O[C@H]2[C@H](OC(=O)[C@]34CCC(C)(C)C[C@H]3C3=CC[C@@H]5[C@@]6(C)C[C@H](O)[C@H](O[C@@H]7O[C@H](CO)[C@@H](O)[C@H](O)[C@H]7O)C(CO)(CO)[C@@H]6CC[C@@]5(C)[C@]3(C)C[C@H]4O)OC[C@H](O)[C@@H]2O)[C@H](O)[C@H](O)[C@H]1O[C@@H]1OC[C@@H](O)[C@H](O[C@@H]2OC[C@](O)(CO)[C@H]2O)[C@H]1O [Platycodin D] | 0.771
O=C(O)c1cccc(CN2C(=O)/C(=C(\c3ccccc3)c3ccc(Cl)cc3)c3ccccc32)c1 | 1.18
O=C1CCC(N2C(=O)c3ccccc3C2=O)C(=O)N1 (stereo not given) [Thalidomide] | 0.757
COC(=O)c1ccc(OC(=O)CCCCCCC(=O)NO)cc1 [Remetinostat] | 1.25
CCn1c(C(=O)N(C2CC2)C2CC2)cc2c3c(ncn3C)c(Nc3cc(C)n(C)n3)nc21 | 1.01
COc1cc(OC)c2c(=O)[nH]c(-c3cc(C)c(OCCO)c(C)c3)nc2c1 [Apabetalone] | 1.28
N[C@H]1C(O)O[C@H](CO)[C@@H](O)[C@@H]1O (stereo not given in full) [Glucosamine] | 1.02
O=c1cc(O)cc(/C=C/c2ccc(O)c(O)c2)o1 [Hispidin] | 1.19
COc1ccc2c(c1O)OC(C)(C)c1c-2ccc2c1C(=O)N(c1ccc(C(=O)c3ccccc3)cc1)C2=O [Ampkinone] | 1.18

— the supplement of paper PMC11624193, “Coupling cellular drug-target engagement to downstream pharmacology with CeTEAM” (Nature Communications, 2024)
